Results from article PMC5913336, “True equilibrium measurement of transcription factor-DNA binding affinities using automated polarization microscopy”.

The sequences below were run against T1, Slp1-FL (Drosophila melanogaster, UniProt P32030) (assay: FP; 33 mM phosphate pH 7.0, 90 mM NaCl, 0.01% Tween 20, 0.1 mM DTT, 0.5% agarose; room temperature). Details: tags: N-GST (pGEX-6P-1, kept); dsDNA, one strand shown.
T1 sequence: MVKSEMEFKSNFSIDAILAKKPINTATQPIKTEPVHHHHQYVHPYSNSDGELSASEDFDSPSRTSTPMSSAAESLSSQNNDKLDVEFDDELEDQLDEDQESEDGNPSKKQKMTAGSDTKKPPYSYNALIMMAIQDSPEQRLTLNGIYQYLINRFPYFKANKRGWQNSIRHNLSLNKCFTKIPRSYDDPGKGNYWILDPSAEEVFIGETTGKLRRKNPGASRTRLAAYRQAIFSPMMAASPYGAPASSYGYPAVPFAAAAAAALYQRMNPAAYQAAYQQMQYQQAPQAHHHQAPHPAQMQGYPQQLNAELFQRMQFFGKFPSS

Sequence | binding signal
ACATGTTTACACTTA | 1.13 Kd / Kd of best base at the position
ACGTGTTTGCACTTA | 23.1 Kd / Kd of best base at the position
ACGTGGTTACACTTA | 14.4 Kd / Kd of best base at the position
